# Measurements from PubChem BioAssay (Tox21).
# Results filed as inconclusive are left out. Values without a mark were called inactive. Activity calls are given as the source filed them. Calls come from the whole dose curve; as a rule, active = well fitted cell-killing curve with a large enough effect in the repeat runs; inconclusive = weak or mixed curves, or effect the other way; inactive = flat fitted curve, though single readings scatter.
# Assay: qHTS assay to identify small molecule agonists of the androgen receptor (AR) signaling pathway in the presence of an antagonist - cell viability counter screen (AID 1259379); note: nearly all actives have a fitted effect of over 25% in size
# Settings: MDA-kb2 viability, CellTiter-Fluor, 16 h; series mostly up to 92.4 µM; activity change, negative = cytotoxicity: at the top concentration
# Description: National Center for Advancing Translational Sciences [NCATS]
# NIH Chemical Genomics Center [NCGC]
# U.S. Environmental Protection Agency [EPA]
# National Institutes of Environmental Health Sciences [NIEHS]
# National Toxicology Program [NTP]
# U.S. Food and Drug Administration [FDA]
# Androgen receptor (AR) is an important member of nuclear receptor family. Its signaling plays a critical role in AR-dependent prostate cancer and other androgen related diseases. Considerable attention has been given in the past decades to develop methods to study and screen for the environmental chemicals that have the potential to interfere with metabolic homeostasis, reproduction, developmental and behavioral functions. Therefore AR binding assay for screening against androgen agonists and antagonists can be used to identify potential endocrine disruptors.
# MDA-kb2 cells (from ATCC, deposited by Wilson et al.) are human breast carcinoma cells that were stably transfected with a luciferase reporter gene under control of the MMTV promoter that contains response elements for both androgen receptor (AR) and glucocorticoid receptor (GR). This particular screening for measuring luciferase reporter gene activity using MDA-kb2 cells against Tox21 10K library compounds is a confirmation study on agonist mode screening in the presence of AR-antagonist compound (Nilutamide) at 3.0uM final concentration. The cytotoxicity of the compounds was tested in parallel by measuring the cell viability using CellTiter-Fluor assay system (Promega, Madison, WI) in the same wells.
# Tox21 Assay Protocol Summary:
# MDA-kb2 cells (cells cultured without CO2) were dispensed at 3,000 cells/well in 4uL of culture medium into white wall/solid-bottom 1536-well plates (Corning Life Sciences, Corning, NY) using a Multidrop Combi (Thermo Fisher Scientific Inc., Waltham, MA) dispenser. The assay plates were incubated at 37C and 0% CO2 for 5hr. One uL of 3.0uM (final concentration) Nilutamide or assay buffer was added using two separate tips of Flying Reagent Dispenser (FRD, Aurora Discovery, San Diego, CA). Then 23nL of compounds dissolved in DMSO at 15 concentrations and positive controls were transferred to the assay plates using a Pintool station (Wako, San Diego, CA). The assay plates were incubated at 37C and 0% CO2 for 16 hr. After 15hr incubation at 37C, 1uL/well CellTiter-Fluor reagent (Promega Corporation) was added to each well of the assay plates using FRD. After 1hr incubation at 37C and 0% CO2, the fluorescence signal was measured using a ViewLux plate reader (PerkinElmer, Shelton, CT).
# % is set by controls: 0 for no effect and ±100 for the full control effect; potency is the fitted concentration of half-maximal effect.
Compound,"activity change, negative = cytotoxicity",Potency
COC(C)(C)CCO,1.49%,–
CCN(CC)CCNC(=O)c1cc(Br)c(N)cc1OC,1.48% [at 42.5 µM],–
CCCCc1ncc(/C=C(\Cc2cccs2)C(=O)O)n1Cc1ccc(C(=O)O)cc1,4% [at 42.5 µM],–
CCC(CC)Nc1ccc(C)c(C)c1,1.33%,–
O=C(CS)Nc1ccccc1,0.639% [at 42.5 µM],–
CN1C[C@H]2c3ccccc3Oc3ccc(Cl)cc3[C@@H]2C1,1.38% [at 42.5 µM],–
CC(=O)c1ccc2c(c1)N(CCCN(C)C)c1ccccc1S2,-7.45% [at 42.5 µM],–
O=C(OCCc1ccccc1)c1ccccc1,-5.64%,–
CCC(Cl)CCC(Cl)C(Cl)CC(Cl)C(Cl)C(Cl)CCl (stereo not given),-1.2%,–
Nc1ncn([C@H]2C[C@H](O)[C@@H](CO)O2)c(=O)n1,-1.14% [at 42.5 µM],–
CC1OC(=O)C(C)OC1=O (stereo not given),2.75%,–
C[C@@H]1C[C@H]2O[C@@]3(O[C@@H]2C(C)(C)O)[C@H](O)[C@@]2(C)[C@@H]4CC[C@H]5C(C)(C)[C@@H](O[C@@H]6OC[C@@H](O)[C@H](O)[C@H]6O)CC[C@@]56C[C@@]46CC[C@]2(C)[C@@H]13,0.0519% [at 42.5 µM],–
O=C(O)c1ccccc1Cl,-0.524%,–
Cc1ncc(CO)c(C=O)c1O,0.401% [at 42.5 µM],–
Cc1cccc(Nc2ccccc2)c1,0.178%,–
CN1Cc2cc(C(=O)N3CCC(C4CCNCC4)CC3)ccc2NC(CC(=O)O)C1=O (stereo not given),2.95% [at 42.5 µM],–
Brc1c2ccccc2cc2ccccc12,1.06%,–
CN(C)c1ccc(C(c2ccccc2)c2ccc(N(C)C)cc2)cc1,-1.02%,–
CC1=CCCC(C)(C)C12CCC(C)O2 (stereo not given),2.97%,–
OCCNCc1ccccc1,1.72%,–

Compound,"activity change, negative = cytotoxicity",Potency
O=C(O)c1ccc(-n2nc(-c3ccccc3O)nc2-c2ccccc2O)cc1,-0.436% [at 42.5 µM],–
CCCCCCCCCc1ccc(OCCOCCO)cc1,–,5.74 µM (active)
c1cc(CCCc2ccncc2)ccn1,0.129%,–
O=C(Nc1ccc(S(=O)(=O)N2CCOCC2)cc1)c1cc(Cl)ccc1NS(=O)(=O)c1ccc(Cl)s1,-10.2% [at 42.5 µM],–
O=C(O)c1ccco1,0.956%,–
O=C(O)CNCC(=O)O,-0.627% [at 8.39 µM],–
CCCCC(CC)COC(=O)CCCCCCCCC(=O)OCC(CC)CCCC (stereo not given),2.24%,–
CCCC(=O)Nc1ccc(O)c(C(C)=O)c1,-1.46% [at 42.5 µM],–
CCC(=O)O[C@]1(C(=O)CCl)[C@@H](C)C[C@H]2[C@@H]3CCC4=CC(=O)C=C[C@]4(C)[C@@]3(F)[C@@H](O)C[C@@]21C,-1.4% [at 42.5 µM],–
CCCCC/C=C\C/C=C\CCCCCCCC(=O)NC(C)c1ccccc1 (stereo not given),0.83% [at 42.5 µM],–
Nc1c(CC(=O)O)cccc1C(=O)c1ccc(Br)cc1,-6.02% [at 42.5 µM],–
CC(C)(O)c1ccc(CNC(=O)c2cccnc2Oc2ccc(F)cc2)cc1,-0.695%,–
C[C@@H]1C[C@H]2[C@@H]3CCC4=CC(=O)C=C[C@]4(C)[C@@]3(F)[C@@H](O)C[C@]2(C)[C@@]1(O)C(=O)COC(=O)c1ccncc1,0.92% [at 42.5 µM],–
O=C(c1ccc(F)cc1)C1CCN(CCn2c(=S)[nH]c3ccccc3c2=O)CC1,-9.06% [at 42.5 µM],–
CN1CCC(N(Cc2cccs2)c2ccccc2)CC1,1.44% [at 42.5 µM],–
CN(C)CCN(Cc1ccccc1)c1ccccn1,4.98% [at 42.5 µM],–
CC1CCC(=O)C1=O (stereo not given),0.974%,–
CC(C)CC(=O)C1C(=O)c2ccccc2C1=O,-8.76%,–
CCCCOC(=O)CCCCCCCC(=O)OCCCC,-0.502%,–
CCCCCCCCCOS(=O)(=O)O,-2.02%,–
